Test results: PubChem BioAssay (EPA / NIEHS)
Where a structure was tested more than once in an assay, its records may differ in their call. Activity calls are given as the source filed them. How the source made its calls: active means hit-call score of the fitted dose curve at least 0.9, where 1 is the maximum; inactive means score below 0.9.

Experiment: CCTE_Shafer_MEA_dev_per_burst_spike_percent: CCTE's Neural Network Formation Assay for Percent of Spikes in a Burst, Shafer Lab (AID 2284032)
Procedure: CCTE_Shafer_MEA_dev assay is conducted using Axion Biosystems 48 well microelectrode array (MEA) plates and Maestro recording system. Each well of the MEA plate contains a grid of 16 microelectrodes embedded in the culture surface. Electrically active cells, such as neurons, can be cultured over the electrodes, and electrical activity in these cells can be recorded extracellularly. The spontaneous firing of neurons is captured from each electrode on a microsecond timescale providing both temporally and spatially precise data. […] The CCTE_Shafer_MEA_dev assay uses primary cultures of rat cortical neurons. Recordings are made on days post-plating 5, 7, 9 and 12. As these cultures mature over time, neural networks develop functional activity and form cohesive networks in which electrical activity can be highly coordinated. CCTE_Shafer_MEA_dev_per_burst_spike_percent is 1 of 19 assay components of the CCTE_Shafer_MEA_dev assay. It measures the percentage of spikes (action potential firings) in a single-electrode burst (temporally-clustered group of spikes) as the total number spikes in bursts divided by the total number of spikes during a recording in a microelectrode array (MEA) using Axion Biosystems Maestro 768 channel amplifier with the AxIS adaptive spike detector. The percent of spikes in bursts is averaged across the actively bursting electrodes to report a well-mean value. To collapse across multiple recordings made on days post-plating 5, 7, 9 and 12, the trapezoidal area-under-the-curve of the component is calculated.Data from the assay component CCTE_Shafer_MEA_dev_per_burst_spike_percent was analyzed into 1 assay endpoint. This assay endpoint, CCTE_Shafer_MEA_dev_per_burst_spike_percent, was analyzed in the negative analysis fitting direction relative to DMSO as the negative control and baseline of activity. Using a type of functional reporter, gain or loss-of-signal activity can be used to understand electrical activity.
On the day prior to culture, each well was coated thoroughly with 150 uL of 0.05% polyethyleneimine (PEI, Sigma Cat P3143) in 50 mM HEPES (Sigma Cat H7523) at a pH of 8. The plate was incubated at 37C for one hour. PEI was rinsed out with 500 uL of sterile water three times. Plates were stored at 4C until the day of culture. This culture was plated at a seeding density of 1.5 x 10^5 cells/well on a 48-well MEA plate, prepared as described above. Cells were administered via a 25 uL media/laminin ([…]; Sigma Cat L2020-1MG) drop directly onto the microelectrode array, as adding the cells with the laminin results in better attachment than pre-coating with laminin. After 2 hours, an additional 475 uL of cortical media was added and the cells returned to the incubator. Exposure starts at day 0 of plating and is continued over twelve days of network development until the experiment is terminated. Cells are fed with fresh medium on DIV 5 and 9, following the recordings on those days. The entire volume of media in the well is exchanged and any vehicle or compound treatment is renewed. Complete details are found in OP-NHEERL/ISTD/SBB/TJS/2015-03-r0 (available on request, email shafer.tim@epa.gov). Measurement of the electrical activity is non-invasive, and recordings can be made from the same plate over multiple different days of the culture. In cortical neurons, this allows for the measurement of extracellular action potentials over the period during which networks form in the MEA plate.

| Compound | outcome | AC50 |
| --- | --- | --- |
| O=CC(F)(F)C(F)(F)C(F)(F)F | inactive | – |
| OCC(F)(F)C(F)(F)C(F)(F)C(F)(F)C(F)(F)C(F)(F)C(F)(F)C(F)(F)C(F)(F)C(F)(F)C(F)(F)F | inactive | 15 µM (active) |
| O=C(C=C(O)C(F)(F)F)C(F)(F)F | inactive | – |
| O=C(O)CCC(F)(F)C(F)(F)C(F)(F)C(F)(F)C(F)(F)F | inactive | – |
| O=P(O)(O)CCC(F)(F)C(F)(F)C(F)(F)C(F)(F)C(F)(F)C(F)(F)C(F)(F)C(F)(F)F | – | 4.78 µM (active) |
| CN(CCO)S(=O)(=O)C(F)(F)C(F)(F)C(F)(F)C(F)(F)C(F)(F)C(F)(F)C(F)(F)C(F)(F)F | inactive | – |
| CC(=O)Nc1ccc(O)cc1 | inactive | – |
| O=C(CC(=O)C(F)(F)C(F)(F)C(F)(F)F)c1cccs1 | – | 8.19 µM (active) |
| COC(=O)C(F)(F)C(F)(F)C(F)(F)F | inactive | – |
| Nc1ccn([C@@H]2O[C@H](CO)[C@@H](O)C2O)c(=O)n1 (some centres not stated) | – | 0.341 µM (active) |
| O=C(OC(=O)C(F)(F)C(F)(F)F)C(F)(F)C(F)(F)F | inactive | – |
| O=P(O)(O)CCC(F)(F)C(F)(F)C(F)(F)C(F)(F)C(F)(F)C(F)(F)F | inactive | – |
| O=C(F)C(F)(F)C(F)(F)C(F)(F)C(=O)F | inactive | – |
| NC(C(F)(F)F)C(F)(F)F | inactive | – |
| FCOC(C(F)(F)F)C(F)(F)F | inactive | – |
| CC(C)c1c(C(=O)Nc2ccccc2)c(-c2ccccc2)c(-c2ccc(F)cc2)n1CC[C@@H](O)C[C@@H](O)CC(=O)O | – | 0.00992 µM (active) |
| COC(=O)C(F)(F)C(F)(F)C(F)(F)C(F)(F)C(F)(F)F | inactive | – |
| O=CC(F)(F)C(F)(F)C(F)(F)C(F)F | inactive | – |
| CN(Cc1cnc2nc(N)nc(N)c2n1)c1ccc(C(=O)N[C@@H](CCC(=O)O)C(=O)O)cc1 | – | 0.0318 µM (active) |
| FC(F)=C(F)C(F)(F)C(F)(F)C(F)(F)C(F)F | inactive | – |
| O=C1NS(=O)(=O)c2ccccc21 | inactive | – |
| C=CC(F)(F)C(F)(F)C(F)(F)C(F)(F)F | inactive | – |
| O=C(CCCN1CCC(O)(c2ccc(Cl)cc2)CC1)c1ccc(F)cc1 | – | 4.18 µM (active) |
| O=C(O)C(F)(F)OC(F)(F)C(F)(F)OC(F)(F)C(F)(F)OC(F)(F)C(F)(F)C(F)(F)C(F)(F)F | inactive | – |
| CN(C)CCOC(c1ccccc1)c1ccccc1 | – | 10 µM (active) |
| O=C(F)C(F)(F)C(F)(F)C(F)(F)C(F)F | inactive | – |
